The values that follow come from ChEMBL document CHEMBL3988442, “University of Dundee, Small-Polar-MMV Screening Library” (2021).

One assay concerns the target T1, Arginase-2, mitochondrial (Homo sapiens) (UniProt P78540).
T1 sequence (whole entry): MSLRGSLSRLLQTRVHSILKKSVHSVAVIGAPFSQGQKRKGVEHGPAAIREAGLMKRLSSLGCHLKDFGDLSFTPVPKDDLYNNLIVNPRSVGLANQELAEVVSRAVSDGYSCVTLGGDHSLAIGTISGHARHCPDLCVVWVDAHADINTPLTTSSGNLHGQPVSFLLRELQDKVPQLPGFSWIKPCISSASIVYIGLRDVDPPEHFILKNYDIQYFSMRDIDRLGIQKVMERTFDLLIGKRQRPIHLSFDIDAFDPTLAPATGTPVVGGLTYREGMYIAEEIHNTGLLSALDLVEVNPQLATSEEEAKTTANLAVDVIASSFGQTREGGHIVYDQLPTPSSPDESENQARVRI
In words: in vitro enzyme assay to detect the production of urea directly proportional to the activity of Arginase II. The class given is functional. Also on record: scale not given: in the data most compounds retested in dose-response had high values. As to conditions: 33.3 µM.
Regarding `CC(C)NC(=O)[C@@H](NC(=O)N1CCN(c2ccc(Cl)cc2)CC1)C(C)C`, the Percent Effect was -3.85%.

Consider `CC(C)NC(=O)N1CCC2(C1)CN(c1ccsc1)C(=O)CN2C` (stereo not given), for which the Percent Effect worked out at 5.26%.

As to `Cc1csc(Nc2nccnc2C2CCCN2C(=O)C(C)C)n1` (stereo not given), the Percent Effect was -0.885%.

On to `CS(=O)(=O)NCc1ncn2c1CN(C(=O)CC1CCCC1)CCC2`, for which the Percent Effect was -0.81%.

With `c1ccc(CCNC2CCc3ncnn3C2)nc1` (stereo not given), the Percent Effect is -1.84%.

As for `CS(=O)(=O)N1Cc2ccccc2C2(CCN(C(=O)c3ccno3)CC2)C1`, the Percent Effect is 5.48%.

Regarding `c1ccc(-n2ncc(CNC3CCc4ncnn4C3)n2)cc1` (stereo not given), the Percent Effect came out at 4.51%.

Regarding `O=C(NCCn1ccnc1)N1CCN(c2nccs2)CC1`, the Percent Effect amounted to 4.71%.

In the case of `CCN1CCO[C@]2(CCC[C@H]2COCc2csc(C)n2)C1`, the Percent Effect is -7.29%.

With `O=C(NCCCn1ccnc1)N1CCN(c2cccs2)CC1`, the Percent Effect is -9.22%.

`CC1CN(CC2CCCCC2)CCN1c1ccc2nncn2n1` (stereo not given): the Percent Effect was -0.82%.

Consider `CC(Cn1cccn1)NC(=O)NCc1cccs1` (stereo not given), for which the Percent Effect was found to be 0.887%.

For the compound `CCn1nc(C)c(CCNC(=O)C2CCCN(CC(N)=O)C2)c1C` (stereo not given), the Percent Effect worked out at 9.44%.

As for `CCn1ccnc1CNCC1CCCN1c1cccnn1` (stereo not given), the Percent Effect was determined as 0.444%.

Turning to `CCC(=O)N(C)CC(=O)Nc1ccc(Br)cn1`, the Percent Effect stood at 1.77%.

With `Cn1ccc(CN2CCCC2c2ccc3c(c2)OCCCO3)cc1=O` (stereo not given), the Percent Effect is 6.56%.

For the compound `CCOc1ccc2[nH]c(=O)c(CN3CCC(O)CC3)cc2c1`, the Percent Effect was -1.75%.

`c1ncn(CC2CN(Cc3noc(C4CC4)n3)CCO2)n1` (stereo not given): the Percent Effect was -3.55%.

Turning to `Cc1cccc(CN2C[C@@H]3CN(C(=O)[C@H]4CCCO4)C[C@@H]3C2=O)c1`, the Percent Effect is -2.28%.

Take `CS(=O)(=O)c1cccc(C(N)c2ccc(F)c(F)c2)c1` (stereo not given): the Percent Effect was -2.66%.

For `CN1CCC/C1=N\S(=O)(=O)c1ccc(NC(=O)c2cccs2)cc1`, the Percent Effect was -3.48%.

In the case of `CC(NC(=O)NCCCn1cncn1)c1ccccc1Cl` (stereo not given), the Percent Effect was 3.99%.

Take `Cn1cnc2c1CCN(Cc1csc(-c3ccsc3)n1)C2`: the Percent Effect came out at 3.69%.

Take `c1ncn(CC2CCCN2Cc2cn3ccsc3n2)n1` (stereo not given): the Percent Effect was -1.23%.

Consider `Cn1cc(C(=O)N2CCCC(Cc3nccs3)C2)cn1` (stereo not given), for which the Percent Effect was 3.54%.

`CCc1nc(C)c(C(=O)NCCN2CCN(C(C)=O)CC2)s1`: the Percent Effect came out at 1.43%.

On to `COCCO[C@H]1CCN(C(=O)c2cc(C)on2)[C@H]1Cc1ccccc1`, for which the Percent Effect is -0.913%.

In the case of `O=C(NCCc1ccccc1)C1CCCN(c2ccc3nncn3n2)C1` (stereo not given), the Percent Effect is 1.75%.

For the compound `CCn1cc(NC(=O)NCc2ccc(CN3CCOCC3)cc2)cn1`, the Percent Effect is -6.35%.

As to `CN(C)CCN1C(=O)CCC12CCN(C(=O)c1cccnc1)CC2`, the Percent Effect is 0.457%.

Consider `Cc1ccc(NC(=O)N2C[C@H]3CC[C@@H]2CN(Cc2cscn2)C3)cc1`, for which the Percent Effect was determined as 5.25%.

On to `Cc1cc(NC(=O)CN2CCCC2c2noc(C(C)C)n2)n(C)n1` (stereo not given), for which the Percent Effect was -0.444%.

For `CC(C)CCN(C)C(=O)c1nc(S(C)(=O)=O)n2ccccc12`, the Percent Effect came to 1.23%.

With `Cc1cnn(CC2CN(CC(=O)NCc3ccccn3)CCO2)c1` (stereo not given), the Percent Effect is -4.88%.

With `COCCN1CCN(Cc2cccc(C(N)=O)c2)CC1C` (stereo not given), the Percent Effect is -2.66%.

With `Cc1cc(CN(C)C(=O)NCC(C)N2CCc3ccccc32)no1` (stereo not given), the Percent Effect is -2.25%.

As for `Cc1c(F)cccc1CN1CCn2nc(CNC(=O)N(C)C)cc2C1`, the Percent Effect was 28.3%.

As for `CC(C)CNC(=O)c1ccc2nnc(C3CCN(S(C)(=O)=O)C3)n2c1` (stereo not given), the Percent Effect was 0%.

In the case of `CCOC(=O)N1CCN(C(=O)c2sc(-c3ccccc3F)nc2C)CC1`, the Percent Effect stood at 30.4%.

On to `COCCN1C(=O)CCC12CCN(C(=O)NC(C)C)CC2`, for which the Percent Effect was -0.457%.

Another assay addresses T2, Proteasome subunit beta (Trypanosoma cruzi) (UniProt O96673).
T2 sequence (whole entry): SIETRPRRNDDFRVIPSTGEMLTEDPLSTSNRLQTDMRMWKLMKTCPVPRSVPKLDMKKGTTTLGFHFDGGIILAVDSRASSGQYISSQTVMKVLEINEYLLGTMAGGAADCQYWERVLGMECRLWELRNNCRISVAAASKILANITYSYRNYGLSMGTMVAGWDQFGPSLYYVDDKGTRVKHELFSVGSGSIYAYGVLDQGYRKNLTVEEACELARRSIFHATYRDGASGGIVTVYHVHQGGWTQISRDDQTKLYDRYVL
In words: Trypanosoma cruzi proteasome chymotrypsin-like activity (TcProtChymo) assay. It is filed as functional. Set-up: scale not given: in the data most compounds retested in dose-response had high values. As to conditions: 9.37 µM.
With `CC(C)NC(=O)[C@@H](NC(=O)N1CCN(c2ccc(Cl)cc2)CC1)C(C)C`, the Percent Effect came to 12.2%.

`CC(C)NC(=O)N1CCC2(C1)CN(c1ccsc1)C(=O)CN2C` (stereo not given): the Percent Effect worked out at 20.6%.

As for `Cc1csc(Nc2nccnc2C2CCCN2C(=O)C(C)C)n1` (stereo not given), the Percent Effect was 9.69%.

Take `CS(=O)(=O)NCc1ncn2c1CN(C(=O)CC1CCCC1)CCC2`: the Percent Effect amounted to 2.91%.

As for `c1ccc(CCNC2CCc3ncnn3C2)nc1` (stereo not given), the Percent Effect came out at 11.8%.

Turning to `CS(=O)(=O)N1Cc2ccccc2C2(CCN(C(=O)c3ccno3)CC2)C1`, the Percent Effect was found to be 18.4%.

In the case of `c1ccc(-n2ncc(CNC3CCc4ncnn4C3)n2)cc1` (stereo not given), the Percent Effect was 3.16%.

As to `O=C(NCCn1ccnc1)N1CCN(c2nccs2)CC1`, the Percent Effect was found to be 18.2%.

As to `CCN1CCO[C@]2(CCC[C@H]2COCc2csc(C)n2)C1`, the Percent Effect was found to be 3.27%.

Turning to `O=C(NCCCn1ccnc1)N1CCN(c2cccs2)CC1`, the Percent Effect is 12.8%.

On to `CC1CN(CC2CCCCC2)CCN1c1ccc2nncn2n1` (stereo not given), for which the Percent Effect was 16.1%.

Turning to `CC(Cn1cccn1)NC(=O)NCc1cccs1` (stereo not given), the Percent Effect was found to be 13%.

On to `CCn1nc(C)c(CCNC(=O)C2CCCN(CC(N)=O)C2)c1C` (stereo not given), for which the Percent Effect is 5.14%.

Take `CCn1ccnc1CNCC1CCCN1c1cccnn1` (stereo not given): the Percent Effect was 1.78%.

For `CCC(=O)N(C)CC(=O)Nc1ccc(Br)cn1`, the Percent Effect was determined as 6.87%.

As to `Cn1ccc(CN2CCCC2c2ccc3c(c2)OCCCO3)cc1=O` (stereo not given), the Percent Effect came to 18.2%.

For the compound `CCOc1ccc2[nH]c(=O)c(CN3CCC(O)CC3)cc2c1`, the Percent Effect is 3.77%.

Regarding `c1ncn(CC2CN(Cc3noc(C4CC4)n3)CCO2)n1` (stereo not given), the Percent Effect was -1.1%.

`Cc1cccc(CN2C[C@@H]3CN(C(=O)[C@H]4CCCO4)C[C@@H]3C2=O)c1`: the Percent Effect is 16.4%.

As for `CS(=O)(=O)c1cccc(C(N)c2ccc(F)c(F)c2)c1` (stereo not given), the Percent Effect was determined as 4.16%.

Take `CN1CCC/C1=N\S(=O)(=O)c1ccc(NC(=O)c2cccs2)cc1`: the Percent Effect worked out at 12.5%.

In the case of `CC(NC(=O)NCCCn1cncn1)c1ccccc1Cl` (stereo not given), the Percent Effect was 7.72%.

As for `Cn1cnc2c1CCN(Cc1csc(-c3ccsc3)n1)C2`, the Percent Effect amounted to 13.2%.

Take `c1ncn(CC2CCCN2Cc2cn3ccsc3n2)n1` (stereo not given): the Percent Effect is -4.86%.

Regarding `Cn1cc(C(=O)N2CCCC(Cc3nccs3)C2)cn1` (stereo not given), the Percent Effect was determined as 7.55%.

For `CCc1nc(C)c(C(=O)NCCN2CCN(C(C)=O)CC2)s1`, the Percent Effect is -0.702%.

On to `COCCO[C@H]1CCN(C(=O)c2cc(C)on2)[C@H]1Cc1ccccc1`, for which the Percent Effect came out at 7.47%.

As to `O=C(NCCc1ccccc1)C1CCCN(c2ccc3nncn3n2)C1` (stereo not given), the Percent Effect was 17.6%.

`CCn1cc(NC(=O)NCc2ccc(CN3CCOCC3)cc2)cn1`: the Percent Effect is 10%.

As to `CN(C)CCN1C(=O)CCC12CCN(C(=O)c1cccnc1)CC2`, the Percent Effect stood at 5.75%.

With `Cc1ccc(NC(=O)N2C[C@H]3CC[C@@H]2CN(Cc2cscn2)C3)cc1`, the Percent Effect stood at 4.45%.

`Cc1cc(NC(=O)CN2CCCC2c2noc(C(C)C)n2)n(C)n1` (stereo not given): the Percent Effect amounted to 4.67%.

For `CC(C)CCN(C)C(=O)c1nc(S(C)(=O)=O)n2ccccc12`, the Percent Effect was found to be 2.13%.

Take `Cc1cnn(CC2CN(CC(=O)NCc3ccccn3)CCO2)c1` (stereo not given): the Percent Effect is 5.17%.

Regarding `COCCN1CCN(Cc2cccc(C(N)=O)c2)CC1C` (stereo not given), the Percent Effect was 17.6%.

For `Cc1cc(CN(C)C(=O)NCC(C)N2CCc3ccccc32)no1` (stereo not given), the Percent Effect is -2.46%.

With `Cc1c(F)cccc1CN1CCn2nc(CNC(=O)N(C)C)cc2C1`, the Percent Effect amounted to 8.05%.

As to `CC(C)CNC(=O)c1ccc2nnc(C3CCN(S(C)(=O)=O)C3)n2c1` (stereo not given), the Percent Effect was 3.44%.

As for `CCOC(=O)N1CCN(C(=O)c2sc(-c3ccccc3F)nc2C)CC1`, the Percent Effect stood at 13.5%.

Regarding `COCCN1C(=O)CCC12CCN(C(=O)NC(C)C)CC2`, the Percent Effect was -2.66%.
